Inhibition data for 7 compounds are collected here from ChEMBL document CHEMBL1961873, “Compounds: GSK PKIS; Assays: Nanosyn kinase panel” (2012).

The target of test [1] is Tyrosine-protein kinase CSK (Homo sapiens) (UniProt P41240). To be noted: at 1 µM.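 Also: each value is an averaged inhibition reading.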
The target in test [2] is T1, Discoidin domain-containing receptor 2 (Homo sapiens) (UniProt Q16832).
T1 sequence (whole entry): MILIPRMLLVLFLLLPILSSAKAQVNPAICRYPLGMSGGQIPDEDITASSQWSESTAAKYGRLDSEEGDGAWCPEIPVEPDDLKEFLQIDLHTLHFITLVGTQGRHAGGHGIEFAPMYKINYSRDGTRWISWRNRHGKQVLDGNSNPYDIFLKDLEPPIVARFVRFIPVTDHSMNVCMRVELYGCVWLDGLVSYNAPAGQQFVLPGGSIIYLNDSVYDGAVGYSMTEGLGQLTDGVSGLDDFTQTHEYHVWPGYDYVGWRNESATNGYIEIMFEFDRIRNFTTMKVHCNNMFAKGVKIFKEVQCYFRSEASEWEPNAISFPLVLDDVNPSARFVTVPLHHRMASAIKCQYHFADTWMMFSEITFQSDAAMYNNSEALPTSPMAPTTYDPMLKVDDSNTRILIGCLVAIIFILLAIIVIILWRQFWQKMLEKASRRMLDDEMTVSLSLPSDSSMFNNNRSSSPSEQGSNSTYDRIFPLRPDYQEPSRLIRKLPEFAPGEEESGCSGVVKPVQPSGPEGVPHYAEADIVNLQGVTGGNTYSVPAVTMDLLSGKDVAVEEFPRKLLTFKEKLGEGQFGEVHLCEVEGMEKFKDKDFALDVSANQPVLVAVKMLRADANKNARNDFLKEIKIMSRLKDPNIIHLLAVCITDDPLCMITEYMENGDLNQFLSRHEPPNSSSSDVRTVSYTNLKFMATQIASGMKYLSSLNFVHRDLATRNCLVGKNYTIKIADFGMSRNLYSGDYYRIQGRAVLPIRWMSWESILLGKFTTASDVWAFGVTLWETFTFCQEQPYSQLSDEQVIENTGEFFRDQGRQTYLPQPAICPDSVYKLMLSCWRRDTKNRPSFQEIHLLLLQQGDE
The settings on record: at 0.1 µM.

Test [3] concerns the target T1, Discoidin domain-containing receptor 2 (Homo sapiens). To be noted: at 1 µM.
The target of test [4] is Epidermal growth factor receptor (Homo sapiens) (UniProt P00533). The settings on record: at 0.1 µM.
Test [5] shares this target. The settings on record: at 1 µM.
For test [6], the system named is Epidermal growth factor receptor (Homo sapiens), P00533 [L858R]. The settings on record: at 0.1 µM.
Epidermal growth factor receptor (Homo sapiens), P00533 [L858R], sequence (P00533 whole entry L858R): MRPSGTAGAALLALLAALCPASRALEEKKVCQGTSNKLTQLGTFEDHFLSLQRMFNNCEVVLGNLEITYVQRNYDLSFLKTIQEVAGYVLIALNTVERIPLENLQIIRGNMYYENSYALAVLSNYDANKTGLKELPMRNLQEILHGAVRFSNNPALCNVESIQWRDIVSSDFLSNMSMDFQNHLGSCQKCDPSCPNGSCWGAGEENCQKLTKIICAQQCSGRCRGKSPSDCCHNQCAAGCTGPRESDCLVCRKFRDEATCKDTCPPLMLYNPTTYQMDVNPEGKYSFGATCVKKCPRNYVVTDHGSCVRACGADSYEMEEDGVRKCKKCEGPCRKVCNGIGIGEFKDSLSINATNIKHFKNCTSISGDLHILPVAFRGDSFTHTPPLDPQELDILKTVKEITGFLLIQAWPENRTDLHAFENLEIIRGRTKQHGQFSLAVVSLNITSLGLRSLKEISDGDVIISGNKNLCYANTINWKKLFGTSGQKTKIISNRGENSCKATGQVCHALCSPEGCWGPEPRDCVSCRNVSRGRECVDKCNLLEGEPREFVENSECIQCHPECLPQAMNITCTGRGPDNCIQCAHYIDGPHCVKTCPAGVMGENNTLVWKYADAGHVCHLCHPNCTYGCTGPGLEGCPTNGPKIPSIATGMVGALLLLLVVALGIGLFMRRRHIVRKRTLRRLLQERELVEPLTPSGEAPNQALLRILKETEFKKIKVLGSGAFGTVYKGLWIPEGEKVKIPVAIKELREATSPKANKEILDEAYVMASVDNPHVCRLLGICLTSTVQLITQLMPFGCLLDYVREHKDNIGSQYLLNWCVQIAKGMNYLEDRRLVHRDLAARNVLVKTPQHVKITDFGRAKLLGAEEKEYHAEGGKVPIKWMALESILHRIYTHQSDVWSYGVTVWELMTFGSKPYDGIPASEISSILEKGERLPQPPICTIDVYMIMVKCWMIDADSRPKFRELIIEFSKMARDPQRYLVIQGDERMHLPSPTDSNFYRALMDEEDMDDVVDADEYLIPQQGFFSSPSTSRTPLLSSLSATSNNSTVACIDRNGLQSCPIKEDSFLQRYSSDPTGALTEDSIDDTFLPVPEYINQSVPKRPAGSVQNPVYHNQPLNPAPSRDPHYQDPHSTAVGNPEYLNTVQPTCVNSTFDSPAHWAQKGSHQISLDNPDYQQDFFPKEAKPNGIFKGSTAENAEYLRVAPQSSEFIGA
For test [7] the test system is unchanged. To be noted: at 1 µM.
Test [8] deals with Epidermal growth factor receptor (Homo sapiens), P00533 [L861Q]. To be noted: at 0.1 µM.
Epidermal growth factor receptor (Homo sapiens), P00533 [L861Q], sequence (P00533 whole entry L861Q): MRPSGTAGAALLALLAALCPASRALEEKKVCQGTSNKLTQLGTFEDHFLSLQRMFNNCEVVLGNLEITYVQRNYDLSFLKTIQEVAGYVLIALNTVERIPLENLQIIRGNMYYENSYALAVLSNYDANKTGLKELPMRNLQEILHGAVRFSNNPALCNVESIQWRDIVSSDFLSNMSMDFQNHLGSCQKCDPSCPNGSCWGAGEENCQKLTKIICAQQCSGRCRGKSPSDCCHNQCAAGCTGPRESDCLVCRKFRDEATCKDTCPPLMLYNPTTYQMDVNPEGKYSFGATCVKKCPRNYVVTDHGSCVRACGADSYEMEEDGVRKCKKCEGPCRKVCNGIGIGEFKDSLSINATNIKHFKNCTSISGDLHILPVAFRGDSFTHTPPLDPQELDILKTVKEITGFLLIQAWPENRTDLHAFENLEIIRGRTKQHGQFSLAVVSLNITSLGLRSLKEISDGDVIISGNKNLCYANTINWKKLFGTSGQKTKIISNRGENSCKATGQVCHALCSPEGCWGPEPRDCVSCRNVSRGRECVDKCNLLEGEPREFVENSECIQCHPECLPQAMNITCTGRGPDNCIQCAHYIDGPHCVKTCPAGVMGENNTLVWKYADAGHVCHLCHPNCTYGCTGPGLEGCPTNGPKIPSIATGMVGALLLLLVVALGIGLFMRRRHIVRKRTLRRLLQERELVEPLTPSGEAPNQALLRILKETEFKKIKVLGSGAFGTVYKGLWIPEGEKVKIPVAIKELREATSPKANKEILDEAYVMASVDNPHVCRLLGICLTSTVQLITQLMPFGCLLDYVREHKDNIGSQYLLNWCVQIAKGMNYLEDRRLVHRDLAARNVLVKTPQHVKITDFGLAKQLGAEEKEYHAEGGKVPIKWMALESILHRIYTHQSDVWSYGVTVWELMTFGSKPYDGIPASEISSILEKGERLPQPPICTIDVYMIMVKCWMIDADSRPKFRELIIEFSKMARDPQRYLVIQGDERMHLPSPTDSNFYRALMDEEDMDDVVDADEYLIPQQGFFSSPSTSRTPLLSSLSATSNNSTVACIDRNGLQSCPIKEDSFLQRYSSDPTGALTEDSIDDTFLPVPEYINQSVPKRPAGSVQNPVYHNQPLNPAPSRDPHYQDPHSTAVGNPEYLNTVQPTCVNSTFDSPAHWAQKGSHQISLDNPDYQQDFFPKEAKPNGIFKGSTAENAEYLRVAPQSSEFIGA
Test [9] shares this test system. The settings on record: at 1 µM.
The test system of test [10] is Epidermal growth factor receptor (Homo sapiens), P00533 [T790M]. To be noted: at 0.1 µM.
For test [11] the test system is unchanged. The settings on record: at 1 µM.
Test [12] has as its system Epidermal growth factor receptor (Homo sapiens), P00533 [L858R,T790M]. The settings on record: at 0.1 µM.
The test system is the same in test [13]. The settings on record: at 1 µM.
Test [14] addresses Ephrin type-A receptor 2 (Homo sapiens) (UniProt P29317). To be noted: at 0.1 µM.
Test [15] shares this target. To be noted: at 1 µM.
The target of test [16] is T2, Ephrin type-A receptor 3 (Homo sapiens) (UniProt P29320).
T2 sequence (whole entry): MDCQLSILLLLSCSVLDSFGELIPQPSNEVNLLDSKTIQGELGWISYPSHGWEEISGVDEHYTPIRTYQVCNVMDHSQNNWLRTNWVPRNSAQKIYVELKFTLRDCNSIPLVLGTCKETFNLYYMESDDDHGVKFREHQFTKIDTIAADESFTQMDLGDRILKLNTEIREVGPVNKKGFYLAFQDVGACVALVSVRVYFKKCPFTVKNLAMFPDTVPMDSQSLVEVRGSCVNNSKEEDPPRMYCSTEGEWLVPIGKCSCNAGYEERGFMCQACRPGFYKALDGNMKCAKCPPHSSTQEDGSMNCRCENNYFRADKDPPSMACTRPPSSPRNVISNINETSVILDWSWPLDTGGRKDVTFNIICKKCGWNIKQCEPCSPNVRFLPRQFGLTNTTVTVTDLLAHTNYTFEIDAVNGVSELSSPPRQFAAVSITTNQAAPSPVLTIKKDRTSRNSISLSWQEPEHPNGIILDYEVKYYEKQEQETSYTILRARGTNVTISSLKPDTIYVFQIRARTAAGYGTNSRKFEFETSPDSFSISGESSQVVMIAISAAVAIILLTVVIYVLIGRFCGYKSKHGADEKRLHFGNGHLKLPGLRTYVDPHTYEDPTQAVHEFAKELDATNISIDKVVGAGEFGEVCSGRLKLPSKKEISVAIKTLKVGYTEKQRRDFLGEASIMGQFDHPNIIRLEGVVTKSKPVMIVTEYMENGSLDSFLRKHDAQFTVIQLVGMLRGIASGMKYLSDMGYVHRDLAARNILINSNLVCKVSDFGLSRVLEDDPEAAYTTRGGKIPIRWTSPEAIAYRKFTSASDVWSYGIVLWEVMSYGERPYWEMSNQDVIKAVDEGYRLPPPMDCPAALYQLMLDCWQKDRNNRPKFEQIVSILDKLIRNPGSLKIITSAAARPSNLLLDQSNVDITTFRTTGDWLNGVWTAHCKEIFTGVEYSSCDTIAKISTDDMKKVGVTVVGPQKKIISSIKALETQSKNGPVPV
The settings on record: at 0.1 µM.

For test [17], the target named is T2, Ephrin type-A receptor 3 (Homo sapiens). The settings on record: at 1 µM.
In test [18] the target is Ephrin type-A receptor 4 (Homo sapiens) (UniProt P54764). The settings on record: at 0.1 µM.
For test [19] the target is unchanged. To be noted: at 1 µM.
Test [20] addresses T3, Ephrin type-B receptor 2 (Homo sapiens) (UniProt P29323).
T3 sequence (whole entry): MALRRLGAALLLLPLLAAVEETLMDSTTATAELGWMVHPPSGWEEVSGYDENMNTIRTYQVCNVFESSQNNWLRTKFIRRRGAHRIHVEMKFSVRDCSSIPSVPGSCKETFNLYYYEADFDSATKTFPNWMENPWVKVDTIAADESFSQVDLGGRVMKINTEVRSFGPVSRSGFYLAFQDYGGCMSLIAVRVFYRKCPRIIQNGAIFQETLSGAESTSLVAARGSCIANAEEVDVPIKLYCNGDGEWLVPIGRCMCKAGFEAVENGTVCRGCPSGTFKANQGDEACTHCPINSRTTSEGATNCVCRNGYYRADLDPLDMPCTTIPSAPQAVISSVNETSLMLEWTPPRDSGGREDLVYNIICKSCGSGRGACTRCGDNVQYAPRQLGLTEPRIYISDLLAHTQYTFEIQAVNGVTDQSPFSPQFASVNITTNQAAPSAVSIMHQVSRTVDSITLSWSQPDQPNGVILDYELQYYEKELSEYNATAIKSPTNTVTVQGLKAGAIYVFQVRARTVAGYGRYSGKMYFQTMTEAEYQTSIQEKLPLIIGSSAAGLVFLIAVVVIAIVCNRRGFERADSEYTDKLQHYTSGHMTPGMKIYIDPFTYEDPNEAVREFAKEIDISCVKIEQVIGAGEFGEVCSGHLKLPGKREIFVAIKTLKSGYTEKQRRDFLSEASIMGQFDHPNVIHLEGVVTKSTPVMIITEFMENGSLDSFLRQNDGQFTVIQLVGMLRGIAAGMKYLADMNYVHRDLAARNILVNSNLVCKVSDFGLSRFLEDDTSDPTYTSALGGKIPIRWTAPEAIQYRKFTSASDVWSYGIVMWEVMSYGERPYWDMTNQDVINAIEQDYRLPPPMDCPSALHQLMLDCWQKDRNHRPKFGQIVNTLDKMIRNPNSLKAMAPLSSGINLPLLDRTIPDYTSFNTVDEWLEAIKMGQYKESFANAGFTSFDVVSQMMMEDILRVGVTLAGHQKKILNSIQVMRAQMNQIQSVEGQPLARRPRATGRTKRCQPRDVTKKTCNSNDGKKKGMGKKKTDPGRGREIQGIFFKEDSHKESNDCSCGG
The settings on record: at 0.1 µM.

Ephrin type-A receptor 2 (Homo sapiens), sequence (P29317 whole entry): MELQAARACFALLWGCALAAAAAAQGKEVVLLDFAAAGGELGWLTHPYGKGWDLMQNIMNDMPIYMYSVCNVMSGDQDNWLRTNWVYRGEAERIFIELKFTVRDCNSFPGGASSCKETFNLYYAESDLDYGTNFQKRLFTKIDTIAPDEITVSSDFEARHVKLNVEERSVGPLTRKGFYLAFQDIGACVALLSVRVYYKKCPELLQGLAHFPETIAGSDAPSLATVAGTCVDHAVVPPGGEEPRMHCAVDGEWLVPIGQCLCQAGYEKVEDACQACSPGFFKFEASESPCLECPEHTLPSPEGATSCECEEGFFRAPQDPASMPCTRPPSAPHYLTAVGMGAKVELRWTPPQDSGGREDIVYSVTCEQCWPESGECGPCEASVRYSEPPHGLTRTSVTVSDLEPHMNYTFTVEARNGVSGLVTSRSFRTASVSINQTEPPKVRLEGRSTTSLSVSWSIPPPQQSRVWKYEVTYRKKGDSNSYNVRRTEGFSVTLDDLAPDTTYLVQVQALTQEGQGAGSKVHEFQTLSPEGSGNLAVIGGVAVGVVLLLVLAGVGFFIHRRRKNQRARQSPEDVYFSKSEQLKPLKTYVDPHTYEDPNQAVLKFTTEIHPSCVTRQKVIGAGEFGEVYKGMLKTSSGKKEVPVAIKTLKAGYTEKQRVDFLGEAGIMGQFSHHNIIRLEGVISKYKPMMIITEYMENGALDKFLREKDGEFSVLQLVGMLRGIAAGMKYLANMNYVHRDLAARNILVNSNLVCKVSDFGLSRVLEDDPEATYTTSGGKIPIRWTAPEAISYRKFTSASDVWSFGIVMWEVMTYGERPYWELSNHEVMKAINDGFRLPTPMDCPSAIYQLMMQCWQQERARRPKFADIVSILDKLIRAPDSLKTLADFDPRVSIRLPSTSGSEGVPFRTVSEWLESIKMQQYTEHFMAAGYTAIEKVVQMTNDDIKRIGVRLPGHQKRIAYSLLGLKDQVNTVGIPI
Tyrosine-protein kinase CSK (Homo sapiens), sequence (P41240 2-450 limits assumed): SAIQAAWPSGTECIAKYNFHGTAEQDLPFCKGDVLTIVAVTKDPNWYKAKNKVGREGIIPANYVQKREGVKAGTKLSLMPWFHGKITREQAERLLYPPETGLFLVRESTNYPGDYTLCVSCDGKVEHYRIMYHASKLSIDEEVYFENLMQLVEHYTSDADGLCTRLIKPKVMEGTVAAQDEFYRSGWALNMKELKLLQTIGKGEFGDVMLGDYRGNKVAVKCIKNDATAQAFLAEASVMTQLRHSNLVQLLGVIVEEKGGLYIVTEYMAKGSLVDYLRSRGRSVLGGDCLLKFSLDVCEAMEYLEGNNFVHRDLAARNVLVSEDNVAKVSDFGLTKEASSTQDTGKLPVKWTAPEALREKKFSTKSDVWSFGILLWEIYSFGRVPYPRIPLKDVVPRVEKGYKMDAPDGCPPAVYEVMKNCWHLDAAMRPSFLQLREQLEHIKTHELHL
Epidermal growth factor receptor (Homo sapiens), P00533 [L858R,T790M], sequence (P00533 whole entry T790M/L858R, looked up): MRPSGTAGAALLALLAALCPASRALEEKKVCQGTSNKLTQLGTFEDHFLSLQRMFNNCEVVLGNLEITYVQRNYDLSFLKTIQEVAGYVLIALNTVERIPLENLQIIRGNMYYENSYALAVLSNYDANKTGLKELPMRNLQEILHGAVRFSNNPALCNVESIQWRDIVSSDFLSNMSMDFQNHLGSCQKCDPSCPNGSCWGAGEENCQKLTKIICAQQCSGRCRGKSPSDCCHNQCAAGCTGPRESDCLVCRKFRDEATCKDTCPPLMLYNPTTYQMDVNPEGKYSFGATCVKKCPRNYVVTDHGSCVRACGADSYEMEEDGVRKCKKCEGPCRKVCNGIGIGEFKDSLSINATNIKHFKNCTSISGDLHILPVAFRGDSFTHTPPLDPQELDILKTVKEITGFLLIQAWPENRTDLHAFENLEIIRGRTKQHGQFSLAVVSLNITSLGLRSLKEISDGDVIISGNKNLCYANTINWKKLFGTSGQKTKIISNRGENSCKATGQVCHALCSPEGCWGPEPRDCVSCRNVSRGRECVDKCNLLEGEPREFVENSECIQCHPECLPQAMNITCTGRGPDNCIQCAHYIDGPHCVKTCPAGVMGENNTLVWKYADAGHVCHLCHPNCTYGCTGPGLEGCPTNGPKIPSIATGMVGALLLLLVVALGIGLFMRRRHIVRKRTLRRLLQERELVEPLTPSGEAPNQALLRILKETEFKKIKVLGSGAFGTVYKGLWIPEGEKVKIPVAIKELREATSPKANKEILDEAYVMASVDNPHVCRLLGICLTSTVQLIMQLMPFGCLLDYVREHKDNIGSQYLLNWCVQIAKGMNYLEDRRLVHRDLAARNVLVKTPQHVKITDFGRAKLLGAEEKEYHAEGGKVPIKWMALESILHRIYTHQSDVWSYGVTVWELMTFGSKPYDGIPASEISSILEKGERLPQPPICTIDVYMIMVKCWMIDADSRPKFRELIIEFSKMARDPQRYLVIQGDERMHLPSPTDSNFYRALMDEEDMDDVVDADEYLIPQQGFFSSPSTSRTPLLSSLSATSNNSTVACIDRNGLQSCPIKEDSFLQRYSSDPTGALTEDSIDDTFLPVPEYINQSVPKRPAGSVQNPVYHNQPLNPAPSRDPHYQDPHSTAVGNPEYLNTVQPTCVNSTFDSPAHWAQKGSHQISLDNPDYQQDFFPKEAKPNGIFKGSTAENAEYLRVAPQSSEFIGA

On to `Cc1ccc2c(-c3ccnc(Nc4ccccc4)n3)c(-c3ccc(F)cc3)nn2n1`, for which the inhibition worked out at 14.5% in [1]; 31.2% in [2]; 83.3% in [3]; 47.1% in test [4]; 78.4% in test [5]; 85.8% in test [6]. Moreover, the inhibition in [7] worked out at 97.4%; in test [8], 51.8%; in test [9], 87.8%; in [10], 8.63%; in test [11], 51.1%; in [12], 33.7%. The inhibition was 81.9% in test [13]; 6.42% in test [14]; 15% in test [15]; 9.53% in test [16]; 18.1% in test [17]; 11.5% in test [18]. Besides, the inhibition in [19] stood at 52.1%; in [20], 24.9%.
`CN1CCC(n2cnc(-c3ccc(F)cc3)c2-c2ccnc(Nc3ccccc3)n2)CC1`: the inhibition is 6.08% in test [1]; -0.08% in test [2]; 0.85% in test [3]; 9.04% in [4]; 46.6% in test [5]; 37% in test [6]. Besides, the inhibition is 84.8% in test [7]; 9.58% in test [8]; 51.3% in [9]; 1.19% in [10]; 15.5% in [11]; 9.65% in test [12]. Moreover, the inhibition in test [13] came to 49.1%; in [14], 0.44%; in test [15] it was 0.04%; in test [16], 1.78%; in [17] it was 4.18%; in test [18], 7.5%. Further, the results for the inhibition in test [19] and in [20] were 13.3% and 12.9%, respectively.
On to `O=C(O[C@H]1CN[C@H](C#Cc2cc3ncnc(Nc4ccc(Cc5ccccc5)cc4)c3s2)C1)N1CCOCC1`, for which the inhibition in [1] was 2.39%; in test [2], -1.8%; in test [3], -1.26%; in test [4], 27.8%; in test [5], 69.9%; in test [6], 1.68%. For the same compound, the inhibition in test [7] is 11.4%; in test [8], 15.1%; in test [9], 26.9%; in [10] it was 1.18%; in test [11], 10.5%; in test [12], -1.96%. In addition, the inhibition is -1.31% in test [13]; -0.49% in [14]; -1.09% in test [15]; 2.25% in test [16]; 3.5% in test [17]; 3.73% in test [18]. Also, the figures for the inhibition in test [19] and in [20] were 5.5% and 7.69%, respectively.
As for `NC(=O)c1sc(-n2cnc3ccc(C(F)(F)F)cc32)cc1OCc1ccccc1Br`, the inhibition in test [1] was 4.85%; in test [2], 1.6%; in [3], 0.21%; in [4], 0%; in test [5], -1.55%; in test [6], 1.72%. The inhibition was 4.51% in test [7]; 4.73% in test [8]; 1.73% in [9]; 2.11% in test [10]; 4.07% in test [11]; -0.44% in [12]. Further, the inhibition in test [13] was 3.88%; in test [14], -2.06%; in [15], -1.67%; in test [16], 2.19%; in test [17], 5.58%; in test [18], 10.1%. For the same compound, the values for the inhibition in test [19] and in [20] were 8.59% and 5.67%, respectively.
As to `CN(C)CCOc1ccc(-c2nc(-c3ccncc3)c(-c3ccc4c(c3)CC/C4=N\O)[nH]2)cc1`, the inhibition in test [1] stood at 2.75%; in test [2] it was 1.41%; in test [3], 0.64%; in test [4], 2.89%; in [5], 2.4%; in test [6] it was 5%. The inhibition is 9.64% in [7]; 2.57% in [8]; 8.13% in [9]; 2.18% in test [10]; 2.29% in test [11]; 2.36% in [12]. The inhibition in test [13] came out at 6.66%; in test [14], 1.49%; in [15], 0.74%; in test [16] it was 2.42%; in test [17], 3.57%; in test [18] it was 6.96%. The inhibition turned out to be 9.28% in test [19] and 5.22% in test [20].
For `N#Cc1c(NC(=O)c2ccc(F)cc2)sc2c1CCCC2`, the inhibition in test [1] was 0.65%; in test [2], 0.36%; in test [3], -0.2%; in test [4] it was 0.63%; in [5], 1.78%; in test [6], 0.66%. For the same compound, the inhibition in test [7] was 2.49%; in test [8], -0.06%; in [9] it was -1.78%; in [10] it was -0.49%; in test [11] it was -0.08%; in test [12] it was -2.24%. Further, the inhibition in test [13] was 0.47%; in [14], -2.58%; in [15] it was -2.61%; in [16], 1.47%; in test [17], 2.8%; in test [18], 4.24%. Moreover, the inhibition in [19] amounted to 2.26%; in test [20], 2.69%.
Take `CS(=O)(=O)CCNCc1coc(-c2ccc3ncnc(Nc4ccc(OCc5ccccc5)cc4)c3c2)c1`: the inhibition in test [1] came out at 5.24%; in test [2], 1.75%; in test [3] it was 1.8%; in test [4], 80.3%; in test [5], 92.2%; in [6], 30.6%. For the same compound, the inhibition was 82.5% in test [7]; 39.1% in [8]; 76% in test [9]; 2.61% in [10]; 10.3% in test [11]; -2.4% in test [12]. The inhibition in test [13] turned out to be 4.59%; in test [14] it was 2.56%; in test [15], 0.15%; in test [16], 7.79%; in test [17], 5.01%; in [18], 8.01%. The inhibition in [19] was 5.86%; in test [20], 3.86%.

As usually defined, the inhibition is the drop in the measured response relative to a control, in per cent.
